Screening results deposited in PubChem by National Center for Advancing Translational Sciences (NCATS).
CHX counter: affects cycloheximide protein synthesis inhibition readout, counter-screen; cell reporter, cycloheximide protein synthesis inhibition counterscreen; max response, %; hit rate 12% among 300,000; AID 2314; in the data active means max response mostly above about 13%, no sharp cut-off; inactive means mostly below about 14%; further: read at 38.3 µM for the half of the compounds with a filed dose; 0% is about no effect
Pf growth 48h: inhibits P. falciparum growth in the first generation, 48 h; P. falciparum luciferase growth in erythrocytes, 48 h; hit rate 5.9% among 310,000; Potency, µM (doses to about 28.7 µM), without a hit: top-dose activity change, negative = inhibition, most hits filed as inhibitors; further: potency means the concentration at half of the fitted maximal effect; on the % scale 0 is the no-effect control and ±100 the full control effect
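A one-generation exposure of luciferase-tagged malaria parasites in RPMI 1640/Albumax erythrocyte culture, 37 C and 5% CO2. Inhibition is inferred from decreased luminescence after adding detection reagent.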
Shiga inhibitor: blocks Shiga toxin action in Vero cells. AID 2315. inhibition, % at 38.7 µM. hit rate 9.2% among 290,000. Vero cells, Shiga toxin protein synthesis inhibition reporter; in the data active means inhibition mostly above about 28%, no sharp cut-off; inactive means mostly below about 43%; further: 0% is about no effect
AMA1 RON2 block: inhibitors of Plasmodium falciparum AMA1-RON2 interaction; AlphaScreen AMA1-biotinylated RON2 peptide binding; Potency, µM (highest dose often 58.2 µM), without a hit: at the highest dose activity change, negative = inhibition, actives largely listed as inhibitors; hit rate 0.2% among 360,000; AID 720542;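 further: potency means the concentration at half of the fitted maximal effect; 0% = vehicle wells and -100% = peptide control; nearly all actives have a fitted effect of over 45% in size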
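AMA1 (3D7) with his tag at 25 nM final met compounds first, then biotinylated RON2 peptide at 25 nM; detection used donor plus acceptor beads, 10 µg/mL apiece, read by AlphaScreen after 30 min at room temperature.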
SARS PLP yeast: inhibitors of SARS-CoV papain-like protease in yeast; Potency, µM (doses to about 32.9 µM), for inactives: at the highest dose activity, positive = growth rescue, most hits filed as activators; hit rate 0.19% among 330,000; S. cerevisiae expressing SARS-CoV PLpro, growth rescue; calls by dose curve; further: potency means the concentration at half of the fitted maximal effect; 0% is about no effect; nearly all actives have a fitted effect of over 55% in size
Pf growth 96h: P. falciparum growth inhibition at 96 hour, primary screen for plastid delayed-death inhibitors | AID 504834 | Potency, µM (top dose mostly 28.7 µM), for inactives: at the highest dose activity change, negative = inhibition, usual class: inhibitors | hit rate 6.9% among 320,000 | P. falciparum luciferase reporter growth, 96 h; further: potency means the concentration at half of the fitted maximal effect; on the % scale 0 is the no-effect control and ±100 the full control effect
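Luminescence readout: decreased luciferase signal marks inhibited growth of reporter-expressing P. falciparum in infected red cells (2% hematocrit, 0.05% parasitemia final), exposed to compound two generations (96 h, 37 C, 5% CO2).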
An asterisk follows results filed as active; ? = inconclusive; . = no result given; [ ] = dose if it differs, or a comment. Shown are actives, neighbours in structure and some others; about 19% of the full set was active somewhere. Unless noted, the call rests on the fitted dose curve; in most records, active means well fitted curve in the direction sought with a large enough effect; inconclusive means small, poorly fitted or top-dose-only effect, or another doubt; inactive means no such curve, though single readings can be large; an effect the other way counts as inactive or inconclusive.

SMILES | CHX counter | Pf growth 48h | Shiga inhibitor | AMA1 RON2 block | SARS PLP yeast | Pf growth 96h
Cc1ccc(C2CN=NC23CCc2ccccc2C3=O)cc1 (stereo not given) | 47* | . | 173* | 6% | -29% | 3.7µM*
CC1CC(N(C(=O)c2ccccc2Cl)c2ccccc2)c2ccccc2N1 (stereo not given) | -4 | ? | -10 | -5% | -8% | 12µM*
O=C(Nc1ccc(N2CCOCC2)cc1)c1ccc(Cl)nc1 | -1 | 3% | -13 | -7% | 1% | .
O=C(C1CCN(C2CCN(Cc3ccsc3)CC2)CC1)N1CCOCC1 | -3 | -4% | -11 | -6% | 2% | ?
O=C(c1ccc(F)cc1)C1CCN(C(=O)Nc2ccccc2Cl)CC1 | -3 | -26% | 23 | -5% | -3% | 2.9µM*
CCN(CC)CCN(C)Cc1ccc(Br)cc1 | -3 | . | 14 | -13% | 11% | ?
O=C(CSc1nc(=O)[nH]c2c1CCCC2)Nc1cc(C(F)(F)F)cc(C(F)(F)F)c1 | . | 5% | . | -6% | . | 25%
COC(=O)c1nc(N)sc1-c1ccc(Cl)cc1 | -1 | 9% | 17 | 22% | 3% | ?
CN(C)c1ccc(C(=O)n2nnc3ccccc32)cc1 | 57* | 27% | 116* | 11% | -15% | .
COC(=O)Cc1ccc(NC(=S)N2CCN(CCO)CC2)cc1 | . | . | . | 10% | . | .
CN(CC(=O)Nc1cccc(F)c1)C(=O)/C=C/c1cn(Cc2ccccc2)nc1-c1cccnc1 | . | ? | . | 1% | -1% | 10µM*
COC(=O)N/N=C/c1ccc(Oc2ccccc2)cc1 | 46* | 84% | 92* | 10% | -7% | 63%
O=C(NCc1cccnc1)C1CCN(S(=O)(=O)c2cc([N+](=O)[O-])ccc2Cl)CC1 | . | . | . | -4% | . | .
COC(=O)c1ccc(S(=O)(=O)NNC(=O)COc2ccc(C)cc2)cc1 | 5 | 22% | -8 | 49% | ? | 5.2µM*
CCn1c(C)nc2cc(C(=O)OC)ccc21 | 3 | 13% | 10 | 0% | 0% | 14%
O=C(O)/C(=N/NC(=O)c1ccc(Cl)cc1)c1ccccc1 | 23* | 12% | 13 | 91% | 0% | 36%
COc1cccc(N2CCN(c3nc(C)cc(=O)[nH]3)CC2)c1 | -3 | 3% | -2 | 0% | 1% | 0%
CCN(C(=O)COC(=O)c1cc(-c2ccc3cc(OC)ccc3c2)nc2ccccc12)C1CCS(=O)(=O)C1 (stereo not given) | 30* | 7% | 43* | . | 16% | -12%
Fc1ccc(C2=CC(c3ccco3)n3nnnc3N2)cc1 (stereo not given) | 39* | 8% | 47* | -5% | -1% | 1%
O=C(COc1ccc(F)cc1)c1c(O)cc(O)cc1O | 48* | -23% | 119* | 5% | 1% | ?
CC1CCN(C(=O)CSc2nc3ncccc3[nH]2)CC1 | 20* | 13% | 28 | 7% | 0% | 26%
C/C(=N/NC(=O)c1ccc2c(c1)OCO2)c1ccc(Br)s1 | 16 | 58% | 49* | 12% | -3% | ?
CC(C)=CCCC(C)CN1CCC(N2CCC(C(=O)NC(C)C)CC2)CC1 (stereo not given) | -3 | 5.2µM* | -7 | 22% | 20% | ?
O=C(NCCN1CCOCC1)C1(C(F)(F)F)CC(CCCO)CCCO1 (stereo not given) | -2 | . | -4 | . | . | .
O=C(CCC1CCCC1)Nc1ccon1 | 7 | 17% | -2 | -11% | -7% | .
SMILES | CHX counter | Pf growth 48h | Shiga inhibitor | AMA1 RON2 block | SARS PLP yeast | Pf growth 96h
CCN(CCO)CC1CCCC2CCCCC21 (stereo not given) | . | . | . | 3% | . | .
O=C(Cn1ncc2c([nH]c3ccccc32)c1=O)NCCc1ccccc1 | 9 | 0% | -6 | 0% | -1% | -14%
COc1cc([N+](=O)[O-])ccc1NC(=S)Nc1cccc(C(=O)O)c1 | 13 | -10% | 12 | -4% | 6% | 1.5µM*
CCOC(=O)c1ccc(NC(=O)c2cc(C)nc3ccccc23)cc1 | 0 | 17% | . | 1% | 3% | ?
CCN1CCN(Cc2c(O)ccc3c2O/C(=C\c2ccc(C)cc2)C3=O)CC1 | -1 | 5.2µM* | 3 | 24% | 0% | 2.3µM*
Cc1nc2cc(Cc3ccccc3)ccc2o1 | . | . | . | 16% | . | .
O=C(Nc1ccccc1F)N1CCc2ccccc2C1 | 57* | 98% | 84* | 0% | 0% | ?
Cc1nn(C)c(Oc2ccccc2)c1CCNC(=O)C(C)(C)C | -2 | ? | 25 | 7% | 1% | ?
COc1ccc(-n2c(SCC(=O)NCC3CCCO3)nc3c(c2=O)SCC3)cc1 (stereo not given) | -2 | 9% | -3 | -5% | -1% | 17%
CC(C)(C)c1ccc(/C=C2\SC(=O)N(CCNC(=O)c3cccc(S(=O)(=O)N4CCOCC4)c3)C2=O)cc1 | 69* | -36% | 131* | -21% | -16% | -49%
N#Cc1cccnc1N1CCC(C(N)=O)CC1 | -2 | 31% | -5 | 2% | 1% | 47%
Clc1ccc(OCc2nc(-c3ccccn3)no2)c(Br)c1 | 42* | 190% | 66* | 13% | -4% | 39%
CCOC(=O)c1c(C)oc2c1cc(NS(=O)(=O)c1ccc(C(=O)O)cc1)c1ccccc12 | 0 | 14% | 15 | -5% | 5% | -4%
CCOC(=O)C1CCCN(C(=O)c2ccc3c(c2)C(C)(C)CCC3(C)C)CC1 (stereo not given) | . | . | . | -6% | . | .
CC(C)C(=O)Nc1nc2cc3c(cc2s1)OCCO3 | 55* | 292% | 93* | 0% | -1% | 185%
COc1ccc(Nc2nc3ccccc3c(=O)[nH]2)cc1 | 7 | 2.1µM* | -1 | -9% | 3% | 4.7µM*
CCOC(=O)C1=C(C)Nc2ccc(C)cc2S1 | -2 | 42% | 8 | -11% | -3% | -11%
Cc1ccc(C)c(NC(=O)N2CCCCCC2)c1 | 10 | 37% | 9 | -6% | 4% | ?
Oc1ccc2c3c1O[C@H]1c4[nH]c5ccccc5c4C[C@@]4(O)[C@@H](C2)N(CC2CC2)CC[C@]314 | . | ? | . | -2% | . | ?
COc1ccccc1NC(=O)c1ccc(NC(=O)COC(=O)C(C)C)cc1 | 9 | 7.4µM* | -2 | 6% | -13% | 6.6µM*
COc1cccc(N2CCN(C(=O)c3ccc(CS(=O)Cc4ccc(Cl)cc4)o3)CC2)c1 (stereo not given) | 0 | -17% | 21 | 0% | . | ?
